Rpn11 block = Rpn11 (PSMD14) deubiquitinase inhibitors, primary screen, biochemical, fluorescence polarization, uHTS. human 26S proteasome, Ub4-pepOG fluorescence polarization; 20S core pre-blocked with epoxomicin. inhibition, % at 20 µM. 360,000 tested, 0.59% active. AID 588493, 2011;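 active = inhibition at 20 µM, scaled to each plate's controls, above about 33%, limit read from the data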
Target sequence (O00487 whole entry, looked up): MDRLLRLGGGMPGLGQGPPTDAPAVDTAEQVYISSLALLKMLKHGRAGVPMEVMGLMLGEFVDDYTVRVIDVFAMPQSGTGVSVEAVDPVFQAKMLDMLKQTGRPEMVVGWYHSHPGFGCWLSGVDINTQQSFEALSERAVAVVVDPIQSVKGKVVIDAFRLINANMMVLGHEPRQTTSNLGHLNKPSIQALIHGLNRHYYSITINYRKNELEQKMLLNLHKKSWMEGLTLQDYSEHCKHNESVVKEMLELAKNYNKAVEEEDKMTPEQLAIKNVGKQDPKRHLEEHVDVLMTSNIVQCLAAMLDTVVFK
ZTA DNA inh = ZTA (EBV) inhibition in EBNA-1 counter-screen; ZTA-DNA binding, fluorescence polarization; inhibition, % at 11 µM; 320,000 tested, 0.15% active; AID 2234; in the data active = inhibition above about 33%
dFosB act = activators of delta FosB homodimer, primary screen, biochemical, fluorescence polarization, TAMRA-CDK5 oligo, single point | Protein FosB (Mus musculus), P13346 | purified delta FosB; percent of positive-control signal above neutral wells | activation, % at 25 µM | 340,000 tested, 0.99% active | AID 493131, 2011;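 active = mean activation above about 17%, with every replicate also reaching it, limit read from the data, passing the limit was not always enough; inconclusive = only one of the two conditions met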
Target sequence (P13346 whole entry, looked up): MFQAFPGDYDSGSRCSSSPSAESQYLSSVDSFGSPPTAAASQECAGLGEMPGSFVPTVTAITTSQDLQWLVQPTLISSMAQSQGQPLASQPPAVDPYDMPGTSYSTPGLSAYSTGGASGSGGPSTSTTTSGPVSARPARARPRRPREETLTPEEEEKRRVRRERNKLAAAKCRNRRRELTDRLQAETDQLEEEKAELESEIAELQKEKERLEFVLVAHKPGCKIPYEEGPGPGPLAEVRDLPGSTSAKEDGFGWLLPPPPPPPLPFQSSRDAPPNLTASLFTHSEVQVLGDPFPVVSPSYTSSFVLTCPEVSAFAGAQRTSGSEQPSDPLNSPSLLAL
TPT1 inhibitor = Candida albicans TPT1 enzyme inhibitors, primary screen, biochemical, fluorescence polarization; tRNA 2'-phosphotransferase TPT1 (Candida albicans SC5314); recombinant caTPT1, FP RNA substrate dephosphorylation; inhibition, % at 5 µM; 300,000 tested, 0.81% active; AID 1962, 2009;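 active = inhibition above the mean of all tested compounds plus 3 SD, set per screening campaign, cut at about 24% in these data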;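 also: plate controls were DMSO alone for no effect and ferristatin control at 100 nM for full effect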
GRIN3A LBD mod = binders of NR3A ligand-binding domain, primary screen, biophysical, differential scanning fluorimetry, uHTS; NR3A LBD differential scanning fluorimetry, Tm shift; 0% = protein alone, 100% = glycine-bound protein; Tm shift relative to glycine control, % at 25 µM; 340,000 tested, 2.5% active; AID 1259313, 2017;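 active = melting temperature shift of at least 10% of the positive control shift, at one fixed dose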
EBNA-1 inhibitor = EBNA-1 DNA-binding inhibitors, primary screen, biochemical, fluorescence polarization; inhibition, % at 14.8 µM; 300,000 tested, 0.34% active; in the data active = inhibition above about 28%
* marks the source's active call; other numbers are inactive results; ? = inconclusive; . = no result shown. Compounds with a hit are over-represented: about 4.5% of the library has one in this group of screens.

SMILES	Rpn11 block	ZTA DNA inh	dFosB act	TPT1 inhibitor	GRIN3A LBD mod	EBNA-1 inhibitor
CCc1ccc(NC(=O)c2ccc3nc(N)sc3c2)cc1	-0.5	-4.8	2.2	1.3	15.8*	-2.2
Cc1cc(Cl)ccc1OCCCC(=O)N/N=C/c1cccc([N+](=O)[O-])c1	-2.3	1.1	6.8	-2.5	19.5*	-11.8
O=C(c1ccccc1Oc1ccc(C(F)(F)F)cc1[N+](=O)[O-])N1CCOCC1	-3.5	-16.4	-1.9	2.8	2.3	-11.6
Oc1ccc(-c2csc(Nc3cccc4ccccc34)n2)cc1O	-1.7	-28.9	-12.1	0.7	7.1	2.1
COCCNC(=O)CSc1ccc(-c2nc3ccccc3[nH]2)cn1	-2.6	-2.5	-8.3	0.8	-1.1	4.2
CN(C)c1ccc(NC(=O)Cc2ccccc2)c2ccccc12	1.6	18.7	-9.7	-3.1	-0.6	8.3
N#C/C(=C\c1ccc(OC(=O)c2cccs2)cc1)c1nc2ccccc2[nH]1	3.7	-13.2	9.6	1.6	6.9	5.8
COc1ccc(CNC(=O)Nc2nc(C(N)CCc3ccccc3)cs2)cc1 (stereo not given)	-3.6	.	.	.	.	.
C[C@H](N)C(=O)NC[C@H]1O[C@@H](n2cnc3c(N)ncnc32)[C@H](O)[C@@H]1O	1.8	.	7.7	.	3.1	.
O=C(Nc1cccc(Cl)c1)Nc1ccc2c(c1)C(=O)OC2	-6.4	9.8	5.2	0.9	30.7*	4.8
COc1ccc(Cc2n[nH]c(=S)n2NC(=O)Nc2ccc(Cl)c(Cl)c2)cc1	7.4	1.5	8.4	-4.3	15.3*	-1.5
CC(=O)C12CCCCC1CC1[C@@H]3CC(C)C4=CC(=O)CC[C@]4(C)C3CC[C@@]12C (stereo not given in full)	0.0	.	0.7	.	22.0*	.
COc1cc(/C=C/C(=O)NC(=O)c2ccccc2O)ccc1O	2.6	0.1	2.1	-0.2	-5.3	6.5
Cc1ccc(CN2CCc3c(OCC(=O)Nc4cc(C)ccc4C)cccc3C2=O)cc1	.	-11.0	.	-9.1	.	1.9
COc1ccc(C2=NOC3(CC(=O)N(c4ccc(F)cc4)C3=O)C2)cc1 (stereo not given)	6.2	22.5	-23.5	0.5	-4.4	3.7
O=C(OCc1c(-c2ccccc2)ncc2ccccc12)c1ccc(C(F)(F)F)cc1	1.6	.	-3.6	.	-30.1	.
Cc1cccc(C(=O)Nc2nnc(SCC(=O)NC3CC3)s2)c1	2.3	-9.1	11.9	4.1	0.6	-2.7
COc1cc(C(=O)Nc2sc3c(c2C(=O)O)CCC(C)C3)cc(OC)c1OC (stereo not given)	7.3	1.1	-3.5	2.0	0.6	-20.3
O=S(=O)(Nc1ccc(N2CCOCC2)cc1)c1c(F)cc(F)cc1Br	-2.6	6.3	-7.3	-1.0	-2.8	-8.6
Cc1cc(C)n2nnnc2n1	-0.2	-0.1	0.3	-1.3	2.0	3.8
CN=C1S/C(=C/c2cn(CC(=O)OC)c3ccccc23)C(=O)N1C	15.9	-1.8	-18.6	6.5	11.9*	9.4
COc1ccc(-c2nc(N=Nc3ccc(O)cc3)n[nH]2)cc1	10.3	11.5	-2.1	6.4	13.2*	-6.9
O=C(CN1CCCCC1)Nc1ccccc1	-1.6	-17.2	-0.2	-0.7	1.9	2.5
CCOC(=O)c1cc(C#N)c(C)nc1N(CC)CC	1.2	5.0	-4.1	1.5	-1.8	-6.3
O=C(CN1C(=O)NC2(CCCC2)C1=O)N1CCN(S(=O)(=O)c2cccc(F)c2)CC1	-9.7	-3.0	0.0	-3.0	15.9*	-7.1
SMILES	Rpn11 block	ZTA DNA inh	dFosB act	TPT1 inhibitor	GRIN3A LBD mod	EBNA-1 inhibitor
Cc1ccc(N(CCC#N)C(=O)CN2C(=O)NC(Cc3ccccc3)C2=O)cc1 (stereo not given)	-0.7	0.6	-2.3	-1.5	-0.7	-8.4
O=C(Cc1csc(Nc2nc(=S)[nH]c3ccccc23)n1)NCc1cccc(Cl)c1	19.6	16.9	4.1	1.2	2.7	8.1
Cc1cccc(NS(=O)(=O)c2ccc3[nH]c(=O)cc(C(=O)OC(C)C(=O)Nc4ccc([N+](=O)[O-])cc4)c3c2)c1 (stereo not given)	6.3	-3.7	8.1	-6.7	11.1*	6.3
NS(=O)(=O)c1ccc2nc(NC(=O)c3ccc4c(c3)OCCO4)sc2c1	-4.9	0.7	?	0.7	-1.7	-6.1
O=C(CN1c2ccccc2Sc2ccccc21)N/N=C/c1ccc(Cl)cc1Cl	-2.3	-12.8	-6.8	-0.8	14.8*	10.4
CCOc1ccc(NC(=O)CC2C(=O)N(C)C(=S)N2Cc2ccc3c(c2)OCO3)cc1 (stereo not given)	4.4	-15.4	-7.9	-4.1	12.2*	0.7
Cc1cnc(C(=O)OCC(=O)Nc2ccccc2[N+](=O)[O-])cn1	-0.6	.	-6.4	.	11.2*	.
O=C(Nc1cccc(S(=O)(=O)N2CCCC2)c1)c1cccc(OC(F)F)c1	5.1	7.9	-8.6	-0.1	-4.1	-1.6
O=C(Cc1cn(Cc2cccc(Cl)c2)c2ccccc12)N1CCCCCC1	0.2	19.9	-6.7	0.0	16.5*	4.4
Cc1ccc(OCC(=O)NCCCNC(=O)c2ccncc2)cc1C	0.9	-9.2	-1.6	0.0	1.2	-6.7
COc1ccc(-c2cc(-c3cccs3)c(C#N)c(SCC(=O)NCc3ccccc3)n2)cc1	-0.7	3.6	11.3	-0.2	-2.5	12.6
COc1ccc(Nc2ccnc3ccccc23)cc1	0.0	-0.8	5.3	-4.0	-0.8	7.0
CC(=O)Nc1cccc(NC(=O)CSc2ccc(C(F)(F)F)cc2[N+](=O)[O-])c1	-0.2	-1.7	1.0	-3.8	0.6	10.7
COc1ccc(NC(=O)CSc2nc3ccc(Nc4nc(N5CCOCC5)nc(N5CCOCC5)n4)cc3s2)cc1	8.8	-3.1	11.8	2.2	1.8	-1.8
CCn1c2ccccc2n2c(=O)c(=O)n(CC(=O)Nc3ccc(C(C)C)cc3)nc12	-2.8	-15.9	-2.4	-1.4	12.9*	3.1
O=C(O)CN1C(=O)/C(=C\C(Br)=C\c2ccccc2)SC1=S	18.4	5.3	-5.9	5.6	13.3*	-13.6
CCCCCCc1ccc(-c2ncc(N)cn2)cc1	-4.4	17.5	-2.5	2.4	10.7*	-0.9
CCN(CC)CCN(C(=O)c1ccc(C(=O)c2ccccc2)cc1)c1nc2cc3c(cc2s1)OCO3	-5.5	-10.6	47.7*	-4.8	2.2	-2.0
CC(CCC(C)C(C)(C)C)[C@@H]1CC[C@H]2C3C[C@H](OS(O)(=S)=S)[C@H]4C[C@H](OS(O)(=S)=S)[C@@H](OS(O)(=S)=S)C[C@]4(C)[C@H]3CC[C@]12C (stereo not given in full) (tested in a mixture with another compound)	133.0*	.	-11.2	.	-416.2	.
NC(=O)Cn1nc(C(F)(F)F)c2c1CCCC2	-7.7	-10.8	8.4	-6.5	27.3*	-6.6

Screening results: PubChem, several laboratories
